A selection: hits, their analogues and other compounds. The true share with any hit is near 0.5%.
E coli growth-1: reduces bacterial viability in AddAB counter-screen; E. coli V3065 growth, OD600 absorbance, 18 h; inhibition, % at 11.9 µM; hit rate 0.27% among 330,000; AID 449728;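 active = inhibition above the campaign's mean inhibition across all tested compounds plus 3 SD, cut at about 9.9% in these data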;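 note: uninfected addAB+ strain grown without phage in ampicillin broth; 0% = DMSO wells and 100% = ciprofloxacin 0.95 µg/ml wells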
AddAB inh: less growth of phage-infected E. coli with AddAB; E. coli expressing H. pylori AddAB, absorbance growth; inhibition, % at 11.9 µM; hit rate 0.29% among 330,000; AID 435030; in the data active = inhibition above about 12%;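 note: 0% = vehicle wells of infected cells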
E coli growth-2: blocks Escherichia coli growth; OD600, 23 h; active compounds read low; OD600 absorbance (test concentration not listed); hit rate 0.21% among 330,000; AID 1053175;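 active = OD600 absorbance below the run mean of sample wells minus 3.6 SD, in any replicate, cut at about 0.56 in these data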
phage Ecoli inh: E. coli growth loss with phage present. growth absorbance. inhibition, % at 11.9 µM. hit rate 0.26% among 360,000. AID 651602; in the data active = inhibition above about 11%
Tat export inh: inhibitors of E. coli Tat protein transport; E. coli MC4100 TorA-mCherry Tat export, fluorescence; inhibition, % at 10 µM; hit rate 0.036% among 340,000;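 active = mean replicate inhibition at least 50% and at least half of replicates individually reaching 50%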;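 note: exported cargo escapes ClpAP degradation while cytoplasmic cargo is degraded and loses fluorescence; 0% = median of neutral control wells and 100% = median of NaSCN control wells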
AddAB confirm: growth loss of T4-infected E. coli expressing H. pylori AddAB, confirmed; shares compounds with AddAB inh; E. coli V3065 expressing H. pylori AddAB, T4 phage, OD; T4 phage with gene 2 nonsense mutations; inhibition, % at 11.9 µM; hit rate 64% among 880; AID 488942;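 active = mean inhibition above a set limit taken from the earlier primary screen, cut at about 13% in these data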;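 note: higher means less bacterial growth since AddAB block lets phage replicate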
RecBCD counter: reduces growth of phage-infected RecBCD+ E. coli, AddAB inhibitor counter-screen; hit rate 73% among 880; E. coli V66 + mutant T4 phage, OD growth; shares compounds with AddAB inh; inhibition, % at 11.9 µM;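 active = mean inhibition above the mean of solvent-only control wells plus 3 SD, cut at about 4% in these data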;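 note: optical density read after an 18 h incubation at 37 °C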
Bact viability: reduces bacterial viability, AddAB inhibitor counter-screen; shares compounds with AddAB inh; absorbance (AddAB counterscreen); inhibition, % at 11.9 µM; hit rate 35% among 880; AID 488956; in the data active = inhibition above about 25%
RecBCD conf: confirmation: growth loss of phage-infected RecBCD+ E. coli (RecBCD inhibitor screen) | shares compounds with phage Ecoli inh | inhibition, % at 11.9 µM | hit rate 45% among 890 | AID 651982 | E. coli V66 + T4 2- phage, growth OD;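 active = mean inhibition over triplicates exceeding the hit threshold derived in the original primary screen, cut at about 11% in these data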
Ecoli viability: counter-screen for RecBCD inhibitors: inhibitors of bacterial viability | shares compounds with phage Ecoli inh | E. coli viability, absorbance (OD) growth | inhibition, % at 11.9 µM | hit rate 29% among 890; in the data active = inhibition above about 20%;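 note: E. coli strain V66 grown with compound alone and no phage infection; 0% = bacteria with DMSO vehicle only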
AddAB phage OD: growth loss of phage-infected AddAB E. coli, RecBCD counter-screen | inhibition, % at 11.9 µM | E. coli expressing H. pylori AddAB + T4 phage, OD growth; gene 2 mutant T4, recBCD-deleted host | AID 651984 | shares compounds with phage Ecoli inh | hit rate 45% among 890;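 active = mean inhibition above the solvent-only control wells' mean plus 3 SD, cut at about 22% in these data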;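 note: higher means less bacterial growth from phage killing when AddAB is blocked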
* hit, by the source's call; . = not tested or not shown.

SMILES | E coli growth-1 | AddAB inh | E coli growth-2 | phage Ecoli inh | Tat export inh | AddAB confirm | RecBCD counter | Bact viability | RecBCD conf | Ecoli viability | AddAB phage OD
CCOc1ccc(CNc2ccc3c(c2)nc(C)n3C)cc1 | -0.7 | 2.4 | 0.691 | 2.4 | 7.4 | . | . | . | . | . | .
CC(=O)c1c(C)n([O-])c2cc(C)ccc2[n+]1=O | 24.8* | 23.2* | 0.541* | 11.3* | -3.1 | 63.3* | 10.0* | 55.9* | 7.8 | 9.4 | 51.8*
S=C(NCc1ccccc1)NCc1ccc(CNC(=S)NCc2ccccc2)cc1 | -0.2 | 1.5 | 0.692 | 2.0 | -6.7 | . | . | . | . | . | .
O=C(CNc1cccc([N+](=O)[O-])c1)N/N=C/c1ccc([N+](=O)[O-])o1 | 32.6* | 82.3* | . | 18.1* | 2.2 | 102.5* | 16.1* | 60.4* | 14.2* | 12.4 | 65.5*
COC(=O)C1=NN(c2ccccc2)C2(SC(=Cc3ccccc3)C(=O)N2c2ccccc2)S1 (configuration not stated) | . | . | 0.729 | . | . | . | . | . | . | . | .
COc1cccc(/C=N/Nc2ncnc(Cl)c2N)c1O | 15.3* | 12.4* | . | 29.8* | 6.4 | 20.8* | 29.4* | 18.0 | 27.0* | 30.3* | 22.9*
CC(=O)NC(c1cccs1)c1cc(F)c2cccnc2c1O (configuration not stated) | -2.7 | 0.7 | 0.661 | 6.6 | 1.8 | . | . | . | . | . | .
O=C(Cc1ccc([N+](=O)[O-])cc1)N/N=C/c1ccc([N+](=O)[O-])o1 | 13.5* | 21.1* | . | 12.8* | -24.3 | 75.1* | 7.1* | 17.3 | 5.4 | 5.9 | 67.2*
CCCCc1ccc(NC(=O)CSc2nc3ncccc3[nH]2)cc1 | 2.3 | 4.2 | 0.659 | 4.7 | -9.7 | . | . | . | . | . | .
COc1cccc(C(=O)Nc2nnc(-c3ccc(Cl)cc3)o2)c1 | -4.1 | 4.2 | 0.591 | -4.7 | -4.3 | . | . | . | . | . | .
Oc1ccc2ccccc2c1N=Nc1ccccn1 | 31.2* | 25.7* | 0.738 | 27.4* | 4.4 | 27.4* | 24.5* | 24.6 | 23.5* | 26.6* | 30.2*
O=C(Nc1cccnc1)c1ccc([N+](=O)[O-])s1 | 69.4* | 99.4* | 0.07* | 16.9* | -3.9 | 99.9* | 18.2* | 47.2* | 7.7 | 10.9 | 86.1*
COc1cccc(/C=N/Nc2ncnc3scc(-c4ccccc4)c23)c1O | 17.0* | 14.6* | . | 11.1* | -0.4 | 1.1 | 11.9* | 5.9 | 2.1 | 6.4 | 18.2
CCOc1cccc(/C=N/NC(=O)c2cc(-c3cccn3C)n[nH]2)c1O | 12.0* | 17.5* | . | 18.5* | -11.2 | 18.8* | 20.6* | 20.1 | 9.2 | 9.6 | 15.4
FC(F)Oc1ccc(NC(=S)NCc2nc3ccccc3[nH]2)cc1 | 17.1* | 15.6* | 0.542 | 17.4* | -74.3 | 32.7* | 19.2* | 22.2 | 21.1* | 19.0 | 36.1*
O=[N+]([O-])c1cc(F)c2cccnc2c1O | 54.0* | 53.0* | 0.0825* | 39.5* | -19.2 | 50.1* | 48.6* | 41.0* | 53.3* | 52.9* | 48.5*
CCOC1OC(C(=O)N2CCN(Cc3ccc4c(c3)OCO4)CC2)=CC(C(C)(C)C)C1CCCO (configuration not stated) | . | . | 0.642 | . | . | . | . | . | . | . | .
O=C(Nc1cccnc1)c1ccc([N+](=O)[O-])o1 | 95.7* | 97.5* | 0.412* | 19.7* | -37.3 | 97.6* | 20.0* | 90.8* | 13.1* | 17.2 | 101.2*
COc1ccc(C(=O)NC(=S)NNC(=O)c2ccccc2C)cc1 | -5.1 | -2.7 | 0.677 | -0.7 | -10.2 | . | . | . | . | . | .
CCCOc1ccc(C(=O)NNC(=S)NC(=O)c2ccco2)cc1 | 1.5 | 3.8 | 0.551 | 3.5 | -3.4 | . | . | . | . | . | .
COc1c(N2CCN(C(=S)NC3CC4CCC3C4)C(C)C2)c(F)cc2c(=O)c(C(=O)O)cn(C3CC3)c12 (configuration not stated) | 99.2* | 98.6* | 0.092* | 98.8* | 63.8* | 101.7* | 101.0* | 100.6* | 101.5* | 103.3* | 102.9*
CCOC(=O)C1C2COc3ccc(Br)cc3C2N2C(=O)N(c3cccc(Cl)c3)C(=O)[C@@]12C (some centres not stated) | . | . | 0.758 | . | . | . | . | . | . | . | .
CC[C@@]12C(=O)N(c3ccc(OC)cc3)C(=O)N1C(c1ccc(Cl)cc1)C1C(=O)N(C3CCCCC3)C(=O)C12 (some centres not stated) | . | . | 0.708 | . | . | . | . | . | . | . | .
COc1ccc(C2CC(=O)C=C(c3ccc(C(=O)O)cc3)C2)cc1OC (configuration not stated) | . | . | 0.707 | . | . | . | . | . | . | . | .
Cc1ccc(C(=O)N/N=C\c2ccc([N+](=O)[O-])o2)cn1 | 20.3* | 84.2* | . | 17.6* | -14.1 | 100.5* | 13.8* | 35.8* | 7.0 | 6.2 | 96.7*
SMILES | E coli growth-1 | AddAB inh | E coli growth-2 | phage Ecoli inh | Tat export inh | AddAB confirm | RecBCD counter | Bact viability | RecBCD conf | Ecoli viability | AddAB phage OD
Cc1c(-n2cc(C(=O)O)c(=O)c3cc(F)c(N4CCCC(O)C4)c(F)c32)c(=O)n(-c2ccccc2)n1C (configuration not stated) | 0.8 | 2.4 | 0.717 | 0.7 | 5.9 | . | . | . | . | . | .
Cc1cc(C)c(C)c(S(=O)(=O)N2CCC(C(=O)NNC(=O)c3ccccc3O)CC2)c1C | 8.8 | 14.9* | 0.645 | 11.7* | -6.0 | 10.8 | 8.1* | 6.1 | 0.5 | 1.2 | -0.1
C=C(CC1(C(NP(=O)(c2ccccc2)c2ccccc2)C2CC2CCCC)CC1)c1ccccc1 (configuration not stated) | . | . | 0.682 | . | . | . | . | . | . | . | .
CN1CCN(c2ccc(NC(=O)c3ccc([N+](=O)[O-])o3)cc2Cl)CC1 | 91.5* | 98.8* | 0.307* | 23.0* | -12.1 | 98.3* | 23.9* | 94.7* | 15.4* | 19.9* | 85.1*
O=[N+]([O-])c1ccc(/C=N/NS(=O)(=O)c2ccc(Cl)cc2)o1 | 22.3* | 95.8* | . | 7.9 | 5.0 | 101.3* | 7.7* | 42.7* | . | . | .
CC(=O)c1c(C)n([O-])c2cc(F)c(F)cc2[n+]1=O | 52.8* | 63.2* | 0.111* | 21.9* | 29.3 | 98.0* | 25.8* | 88.3* | 23.4* | 31.1* | 91.4*
O=C(COC(=O)C=Cc1ccc(Cl)cc1Cl)NCCC1=CCCCC1 | . | . | 0.697 | . | . | . | . | . | . | . | .
O=c1c2ccc(Cl)cc2nc(-c2cccc(C(F)(F)F)c2)n1O | 11.0* | 12.3* | 0.783 | 11.3* | -3.8 | 3.7 | 7.9* | -1.3 | -0.4 | 1.6 | 0.8
CC(=O)c1cccc(NC(=O)c2ccc([N+](=O)[O-])o2)c1 | 82.8* | 89.0* | 0.443* | 16.3* | 0.4 | 101.3* | 18.6* | 70.8* | 10.1 | 12.8 | 84.4*
O=C(NCc1ccc2c(c1)OCO2)Nc1cccc(Cl)c1 | 0.3 | -0.3 | 0.678 | 2.3 | 0.5 | . | . | . | . | . | .
CCCCCCC(=O)N1CCN(c2cc3c(cc2F)c(=O)c(C(=O)O)cn3CC)CC1 | 8.3 | 10.4 | . | 3.4 | -2.0 | . | . | . | . | . | .

High-throughput results (PubChem BioAssay)
